# Source: PubChem BioAssay
# KB-3-1 cytotox = KB-3-1 parental cell cytotoxicity | KB-3-1 viability, CellTiter-Glo ATP luminescence, 72 h | actives 1.4% (n = 400,000) | Potency, µM (series often up to 46.1 µM), most hits filed as cytotoxic; further: on the % scale 0 is the no-effect control and ±100 the full control effect; nearly all actives have a fitted effect of over 60% in size
#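 Cytotoxicity in the drug-sensitive parental line KB-3-1 was scored as loss of CellTiter-Glo luminescence following 72 h incubation with compound. Values come from curve fitting of normalized concentration-response data.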
# SW480 rerep = inducers of DNA re-replication in SW480 colon cancer cells; SW480 DNA re-replication, Hoechst DNA content imaging, 48 h; Potency, µM (highest dose often 46.1 µM), for inactives: at the highest dose re-replication activation, usual class: activators; actives 1.8% (n = 340,000); further: % of control where 0% means no effect; nearly all actives have a fitted effect of over 55% in size
#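 Cells (250 per well) received 23 nL compound or DMSO by pin tool and were kept 48 hr at 37 C, 5% CO2. Nuclei were then stained with Hoechst for 40 min and scanned for DNA content.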
# PTAP TSG101 blk = blocks PTAP/TSG101 interaction to inhibit HIV-1 budding. Q99816. Fluorescence polarization, FITC-PTAP peptide / Tsg101 binding. Potency, µM (doses to about 115 µM), for the others: top-dose activity change, negative = inhibition, actives largely listed as inhibitors. 340,000 tested, under 10 active. AID 493005; active means well fitted inhibition curve with a large enough effect in the main read-out, with a control signal flat, not every such curve was filed as active; inconclusive means small, poorly fitted or top-dose-only effect, or effect the other way, or a change in a side signal; inactive means no such curve, though single readings can be large or run the other way; further: % of control where 0% means no effect
# Target sequence (Q99816 whole entry, looked up): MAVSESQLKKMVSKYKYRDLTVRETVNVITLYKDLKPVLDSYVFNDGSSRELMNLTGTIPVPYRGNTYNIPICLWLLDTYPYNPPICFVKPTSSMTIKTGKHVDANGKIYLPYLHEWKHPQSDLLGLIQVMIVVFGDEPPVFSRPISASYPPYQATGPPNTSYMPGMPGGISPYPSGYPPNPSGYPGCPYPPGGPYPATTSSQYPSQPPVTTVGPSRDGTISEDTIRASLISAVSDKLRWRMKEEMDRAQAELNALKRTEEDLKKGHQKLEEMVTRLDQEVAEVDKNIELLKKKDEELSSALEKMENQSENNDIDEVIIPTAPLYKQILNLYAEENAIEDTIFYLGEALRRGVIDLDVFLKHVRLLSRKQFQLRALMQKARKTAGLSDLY
#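 FP read-out: FITC-PTAP peptide, 50 nM final, binding Tsg101 binding domain, 10 uM final; 20 min, r.t.; 10 mM HEPES pH 7.5, 0.15 M NaCl, 0.01% Tween 20, 3 mM EDTA, 0.1 mM TCEP.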
# PINK1 modulator = modulators of PINK1 expression; AID 624263; PINK1 immunofluorescence, high-content cytometry, 24 h; Potency, µM (series often up to 76.6 µM), inactives show top-dose activation (PINK1 increase), hits mostly activators; actives 0.2% (n = 410,000); active means well fitted activation curve with a large enough effect; inconclusive means small, poorly fitted or top-dose-only effect; cell line not stated here; further: % of control where 0% means no effect; nearly all actives have a fitted effect of over 65% in size
#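 Fluorescence from anti-PINK1 antibody, together with nuclear and cell stains, was scanned on a laser-scanning cytometer. Before staining, stable-line cells were incubated 24 hours with compounds at 5 concentrations; primary antibody 12 h at 10 degrees C.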
# KB-V1 cytotox = KB-V1 MDR subline cytotoxicity | KB-V1 MDR cells viability, CellTiter-Glo, 72 h | actives 3.4% (n = 400,000) | Potency, µM (titrated, usually from 46.1 µM), most hits filed as cytotoxic; further: on the % scale 0 is the no-effect control and ±100 the full control effect; nearly all actives have a fitted effect of over 60% in size
#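 qHTS viability screen in drug-selected KB-V1 MDR cells: 72 h compound treatment at 37 degrees C, ATP luminescence end point.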
# MCF10A rerep = inducers of DNA re-replication in MCF 10A breast cells | MCF 10A DNA re-replication, Hoechst nuclear intensity, 48 h | Potency, µM (doses to about 46.1 µM), for the others: at the highest dose activity, positive = re-replication, hits mostly activators | actives 2.9% (n = 350,000) | AID 624296; further: % of control where 0% means no effect; nearly all actives have a fitted effect of over 50% in size
# Starred values were filed as active, the others as inactive; i = inactive; ? = inconclusive; · = no result given; [ ] = another dose, or the depositor's remark. Hits are enriched below; roughly 6.8% of the tested compounds scored in any of these assays. Unless noted, the call rests on the fitted dose curve; in most records, active means well fitted curve in the direction sought with a large enough effect; inconclusive means small, poorly fitted or top-dose-only effect, or another doubt; inactive means no such curve, though single readings can be large; an effect the other way counts as inactive or inconclusive. Potency means the concentration at half of the fitted maximal effect.
SMILES,KB-3-1 cytotox,SW480 rerep,PTAP TSG101 blk,PINK1 modulator,KB-V1 cytotox,MCF10A rerep
COc1cccc(C(=O)NC2CC3CCCC(C2)N3CC(=O)Nc2ccccc2C(F)(F)F)c1 (stereo unspecified),?,16µM*,1%,4%,i,?
Cc1ccc(S(=O)(=O)Nc2cccc3ncccc23)cc1,i,11%,-5%,2%,?,6%
CC(C)(C)NC(=O)C(c1ccco1)N(C(=O)c1csnn1)c1ccccc1 (stereo unspecified),i,2%,-4%,1%[38.3 µM],15µM*,5%
COc1ccc(-c2csc(NC(=O)c3ccccc3NS(=O)(=O)c3ccc(C)cc3)n2)cc1,2.6µM*,2%,-6%,14µM*,2.3µM*,?
CCN(CC)CC(=O)Nc1ccc(/C(C)=N/NC2=NCCN2)cc1,i,18µM*,-3%,-1%,i,23µM*
CC1=C(C(=O)NCCc2ccc(Cl)cc2)C2(CCCCC2)OC1=O,i,·,·,1%,i,·
CCOC(=O)CNC(=O)c1sc2ncnc(N3CCc4ccccc4C3)c2c1C,i,?,-9%,11%,15µM*,?
O=C(Nc1ccccc1)N1CCN(Cc2ccc(Cl)cc2)CC1,i,?,-1%,0%,i,-7%
CC(C)(C)C(=O)NCCCc1nc2ccccc2n1CCCOc1ccc(Cl)cc1,?,-2%,1%,-2%,16µM*,?
Cc1cc(NS(=O)(=O)c2ccc(NC(=S)NC(=O)c3ccccc3)cc2)no1,i,?,-3%,1%,i,8%
Cc1cc(C)nc(N2CCCC(C(=O)Nc3ccc4nc(C)c(C)nc4c3)C2)n1 (stereo unspecified),i,13%,1%,5%[38.3 µM],?,6%
Cc1ccc(C2C3CN(C(C)C)CC=C3C(C#N)=C(N)C2(C#N)C#N)cc1 (stereo unspecified),i,-7%,?,25µM*,i,2%
CN(C)c1ccccc1C(=O)c1ccccc1N(C)C,4.6µM*,8.2µM*,-1%,-1%,?,4.1µM*
O=C(OC(C(=O)Nc1ccc(Cl)cc1C(F)(F)F)c1ccccc1)c1c(Cl)cccc1Cl (stereo unspecified),?,3%,-3%,2%,i,5.8µM*
CC(=O)Oc1c(C)cc(Cl)cc1C(=O)Nc1ccc([N+](=O)[O-])cc1Cl,7.3µM*,6.5µM*,-3%,?,i,17%
O=C(c1cc(-c2cccs2)nn1-c1ccccc1)N1CCN(S(=O)(=O)c2ccccc2)CC1,i,?,-1%,-4%,16µM*,14%
COc1cccc(NC(=O)c2cccc(OC)c2OC)c1,i,-12%,-6%,-1%,i,8%
COc1ccc(-c2n[nH]c(=S)n2/N=C/C=C/c2ccccc2OC)cc1,10µM*,?,0%,3%,18µM*,4.6µM*
O=C(NCC(c1cccnc1)N1CCN(c2ccccc2)CC1)C1CCCCC1 (stereo unspecified),i,1%,-4%,·,21µM*,-7%
O=C(c1cccn2c(=O)c3cc(Cl)ccc3nc12)N1CCN(Cc2ccc3c(c2)OCO3)CC1,?,18µM*,-8%,-1%[38.3 µM],i,10µM*
CC(=O)c1ccc(OCC(O)Cn2nnc3ccccc32)cc1 (stereo unspecified),i,?,-10%,-2%[38.3 µM],i,-2%
O=C(N/N=C\c1c(O)ccc2ccccc12)c1cncc(Br)c1,2.9µM*,?,?,6%,?,15µM*
COc1cccc(-n2c(SCC(=O)NCCC3=CCCCC3)nc3n[nH]c(C)c3c2=N)c1,i,12%,-7%,2%,13µM*,?
COc1ccc(NC(=O)C(Cc2c[nH]c3ccccc23)NC(=O)OC(C)(C)C)cc1 (stereo unspecified),i,·,·,0%,?,·
Cc1ccc(OCC(=O)N(Cc2cccs2)C2CCS(=O)(=O)C2)cc1 (stereo unspecified),i,-2%,-3%,-1%,?,-25%
SMILES,KB-3-1 cytotox,SW480 rerep,PTAP TSG101 blk,PINK1 modulator,KB-V1 cytotox,MCF10A rerep
COc1ccc(C(=O)NCC(=O)OCC(=O)c2cccc3ccccc23)cc1,?,·,·,0%,i,·
N=c1c(C(=O)NCc2ccc3c(c2)OCO3)cc2c(=O)n3ccccc3nc2n1Cc1cccnc1,i,15%,3%,5%,i,15%
CC1(C)O[C@H]2C[C@@H]3[C@H]4CCC5=CC(=O)CC[C@@]5(C)[C@]4(F)[C@@H](O)C[C@@]3(C)[C@@]2(C(=O)CCl)O1,·,1%[20.6 µM],·,·,·,6%[20.6 µM]
CCOC(=O)CC(NC(=O)Cn1nnc(-c2ccc(C(F)(F)F)cc2)n1)c1ccc(C)cc1 (stereo unspecified),i,·,·,5%,?,·
COc1ccccc1CNC(=O)Cn1c(-c2cccs2)cc2cc(F)ccc21,i,·,·,7%,i,·
Cc1nn(-c2ccccc2)nc1C(=O)c1c(C)[nH]n(-c2ccccc2)c1=O,16µM*,23%,1%,3%,21µM*,?
CN(C)c1ccc(N=Nc2ccccc2C(=O)OCC(=O)N2CCCCCC2)cc1,?,-5%,-12%,2%,3.3µM*,?
COc1ccc(NC(=O)c2cc(C)on2)cc1OC,i,-12%,-10%,13µM*,i,0%
COc1ccc(-c2csc(N3C(=O)C4C5c6ccccc6C(c6ccccc65)C4C3=O)n2)cc1 (stereo unspecified),i,-5%,-1%,1%,6.5µM*,-1%
Cc1c(Cc2ccc3c(c2)OCO3)sc(NC(=O)c2ccccc2)c1C(N)=O,?,9%,0%,5%,?,13µM*
CCOc1ccccc1C(=O)N1CC(=O)Nc2ccc(C)cc2C1c1ccccc1 (stereo unspecified),i,·,·,0%,i,·
CCOC(=O)c1cc(C)n(CC2CCC(C(=O)Nc3ccc(OC)cc3)CC2)c1C (stereo unspecified),·,·,·,2%,·,·
O=S1(=O)C=C(SCc2ccc(F)cc2)Nc2ccccc21,i,1%,-2%,0%,i,1%
Cc1cccc(-c2noc(-c3ccccc3OCC(=O)Nc3ccccc3[N+](=O)[O-])n2)c1,i,·,·,1%,i,·
O=C(c1cc([N+](=O)[O-])ccc1Cl)N1c2ccccc2Sc2ccccc21,i,?,-1%,1%,i,18µM*
Cc1ccc(-c2cc(=O)c3cc(C)ccc3[nH]2)cc1,9.2µM*,21µM*,0%,12%,?,?
Cc1ccc(C(=O)Nc2c(-c3ccccc3)nc3ccccn23)cc1C,i,·,·,1%,i,·
O=C(Nc1ccc(OC(F)F)c(Cl)c1)c1ccccn1,?,12%,0%,0%,i,1%
CCN1C(=C2C(=O)c3ccccc3C2=O)C=Cc2ccccc21,?,-11%,-3%,8%[38.3 µM],1.8µM*,-6%
Cc1cc(CC(C)C)n(-c2nc3ccccc3c(=O)n2OCc2ccccc2)n1,?,4%,-3%,-2%,9.2µM*,27%
Nc1ccc2c(c1)C(=O)C(=O)c1ccccc1-2,2.9µM*,3.7µM*,2%,-4%,4.6µM*,?
